Among the data in PubChem BioAssay are z-score and composite z-score values, retold here.

The source made the active and inactive calls.

Test [1] in a line: optical density shifts of acrAB sulA E. coli – strain DRC41, OD650, 48 h, E. coli filamentation inducer project, primary screen (AID 1152).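 Note: E. coli MC1000 strain DRC41 lacking acrAB efflux pump and sulA.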 As to conditions: higher = more signal, called active from +8 up or from −8 down.
Test [2] in a line: probe aLefty1 binding on compound microarray – biochemical, small-molecule microarray, 635/667 nm fluorescence, primary screen (AID 1153).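 Note: score merges spot fluorescence with signal-to-noise ratio from the scanned slide images.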 Particulars: higher = more signal.
Test [3] in a line: plasmodial surface anion channel blockers, osmotic lysis – cell-based, P. falciparum Indochina, OD700, 1 h, primary screen (AID 1154). Particulars: P. falciparum Indochina infected RBC osmotic lysis, higher = more signal, called active from +8 up or from −8 down.
Test [4] is described as follows: plasmodial surface anion channel blockers, osmotic lysis – cell-based, P. falciparum Indochina, OD700, 2 h, primary screen (AID 1155).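 Note: lysis reports solute entry through the parasite surface anion channel PSAC.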 Particulars: P. falciparum Indochina infected erythrocytes, higher = more signal, called active from +8 up or from −8 down.
Test [5] can be described thus: changes in parasitized red cell lysis, either direction – P. falciparum Indochina, OD700, 3 h, PSAC antagonist project, primary screen (AID 1156). As to conditions: P. falciparum-infected erythrocytes, osmotic lysis, higher = more signal, called active from +8 up or from −8 down.
Test [6] is described as follows: plasmodial surface anion channel blockers, osmotic lysis – cell-based, P. falciparum Indochina, OD700, 18 h, primary screen (AID 1157). Particulars: P. falciparum Indochina infected erythrocytes, osmotic lysis OD700, 18 h; higher = more signal, called active from +8 up or from −8 down.
A short description of test [7]: S6 kinase pathway phospho-S6 level changes – cell-based, A549, cytoblot, luminescence, serum-stimulated, primary screen (AID 1158).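 Note: serum-stimulated A549 lung adenocarcinoma cells; signal is phosphorylated S6 detected by cytoblot immunostaining with HRP secondary.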 As to conditions: 5 h, higher = more signal.
In test [8] the target is NADPH oxidase 2 (Homo sapiens) (UniProt P04839). Description: compounds shifting NOX2 Amplex Red fluorescence – cell-based, HEK293-NOX2, PMA-stimulated, NOX inhibitor project, primary screen (AID 1159). Note: test concentration not given here. As to conditions: 45 min, higher = more signal, called active from +8 up or from −8 down.
Test [9] deals with NADPH oxidase 4 (Homo sapiens) (UniProt Q9NPH5). Description: compounds shifting NOX4 Amplex Red fluorescence – cell-based, HEK293-NOX4, tetracycline-induced, NOX inhibitor project, primary screen (AID 1160). Particulars: HEK293-NOX4, Amplex Red H2O2 fluorescence, 45 min; higher = more signal, called active from +8 up or from −8 down.
For test [10], the target named is NADPH oxidase 5 (Homo sapiens) (UniProt Q96PH1). Description: compounds shifting NOX5 Amplex Red fluorescence – cell-based, HEK293-NOX5, NOX inhibitor project, primary screen (AID 1161). As to conditions: HEK293-NOX5, ionomycin, 45 min, higher = more signal.
A short description of test [11]: compound effects on lung adenocarcinoma cell viability – A549, calcein-AM fluorescence, 48 h, basal, profiling panel (AID 1162). Note: test concentration not given here. As to conditions: higher = more signal.
Test [12] can be described thus: compound effects on differentiated 3T3-L1 adipocyte viability – cell-based, 3T3-L1 adipocytes, calcein-AM fluorescence, 48 h, basal, profiling panel (AID 1163). Note: test concentration not given here. As to conditions: 3T3-L1 adipocytes viability, higher = more signal.
A short description of test [13]: compound effects on hepatocellular carcinoma cell viability – HepG2, calcein-AM fluorescence, 48 h, basal, profiling panel (AID 1164). Note: test concentration not given here. Particulars: higher = more signal.
The nature of test [14]: compound effects on multiple myeloma cell viability – MM1S, calcein-AM fluorescence, 48 h, basal, profiling panel (AID 1165).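 Note: viability of MM1S multiple myeloma cells under basal unstimulated conditions; test concentration not given here.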 Particulars: higher = more signal.
A short description of test [15]: calcein-AM signal in unstimulated myeloma cells – cell-based, calcein-AM fluorescence, 48 h, PK04 Diversity Set, profiling panel (AID 1166).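 Note: cells grown under basal conditions without added stimulus; test concentration not given here.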 As to conditions: RPMI8226 myeloma viability, higher = more signal.
Test [16] is described as follows: JC-1 mitochondrial signal, unstimulated HepG2 cells – cell-based, JC-1 fluorescence, 24 h, 100 nL compound, profiling panel (AID 1167). Note: test concentration not given here. Particulars: HepG2 mitochondrial potential, higher = more signal.
Test [17] can be described thus: JC-1 mitochondrial signal, unstimulated adipocytes – cell-based, JC-1 fluorescence, 3T3-L1 adipocytes, 24 h, 100 nL compound, profiling panel (AID 1168). Note: test concentration not given here. Particulars: JC-1 mitochondrial fluorescence, higher = more signal, called active from +8 up or from −8 down.
Test [18] can be described thus: JC-1 mitochondrial signal, unstimulated myeloma cells – cell-based, JC-1 fluorescence, RPMI8226, 24 h, 100 nL compound, profiling panel (AID 1169). Note: test concentration not given here. Particulars: JC-1 mitochondrial potential fluorescence, higher = more signal.
Test [19] in a line: JC-1 mitochondrial signal, unstimulated MM1S myeloma – cell-based, JC-1 fluorescence, 24 h, 100 nL compound, profiling panel (AID 1170). Note: test concentration not given here. Particulars: MM1S mitochondrial potential, higher = more signal.
Test [20] in a line: resazurin metabolic signal in A549 cells – cell-based, resazurin fluorescence, 24 h, PK04 Diversity Set, profiling panel (AID 1171). Note: test concentration not given here. As to conditions: A549 viability, higher = more signal, called active from +8 up or from −8 down. (In general: Alamar Blue is a resazurin reagent that responds to reducing activity.)

Sequence of NADPH oxidase 2 (Homo sapiens) (P04839 whole entry, looked up): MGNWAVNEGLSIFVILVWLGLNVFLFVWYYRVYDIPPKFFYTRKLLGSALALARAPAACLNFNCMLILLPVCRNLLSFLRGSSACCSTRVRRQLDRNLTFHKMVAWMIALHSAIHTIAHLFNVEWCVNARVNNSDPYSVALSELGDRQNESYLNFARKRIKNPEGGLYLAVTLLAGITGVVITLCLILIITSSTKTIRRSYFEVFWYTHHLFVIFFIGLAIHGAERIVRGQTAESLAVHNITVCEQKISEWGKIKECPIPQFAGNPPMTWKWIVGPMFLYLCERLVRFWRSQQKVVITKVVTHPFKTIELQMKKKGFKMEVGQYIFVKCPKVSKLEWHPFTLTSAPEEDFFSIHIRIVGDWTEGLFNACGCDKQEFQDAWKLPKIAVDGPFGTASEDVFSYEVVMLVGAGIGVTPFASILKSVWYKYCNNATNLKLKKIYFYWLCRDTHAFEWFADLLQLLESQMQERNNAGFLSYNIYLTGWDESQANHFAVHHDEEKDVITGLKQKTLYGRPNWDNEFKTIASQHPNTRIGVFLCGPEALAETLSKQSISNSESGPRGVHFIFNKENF
Sequence of NADPH oxidase 5 (Homo sapiens) (Q96PH1 whole entry, looked up): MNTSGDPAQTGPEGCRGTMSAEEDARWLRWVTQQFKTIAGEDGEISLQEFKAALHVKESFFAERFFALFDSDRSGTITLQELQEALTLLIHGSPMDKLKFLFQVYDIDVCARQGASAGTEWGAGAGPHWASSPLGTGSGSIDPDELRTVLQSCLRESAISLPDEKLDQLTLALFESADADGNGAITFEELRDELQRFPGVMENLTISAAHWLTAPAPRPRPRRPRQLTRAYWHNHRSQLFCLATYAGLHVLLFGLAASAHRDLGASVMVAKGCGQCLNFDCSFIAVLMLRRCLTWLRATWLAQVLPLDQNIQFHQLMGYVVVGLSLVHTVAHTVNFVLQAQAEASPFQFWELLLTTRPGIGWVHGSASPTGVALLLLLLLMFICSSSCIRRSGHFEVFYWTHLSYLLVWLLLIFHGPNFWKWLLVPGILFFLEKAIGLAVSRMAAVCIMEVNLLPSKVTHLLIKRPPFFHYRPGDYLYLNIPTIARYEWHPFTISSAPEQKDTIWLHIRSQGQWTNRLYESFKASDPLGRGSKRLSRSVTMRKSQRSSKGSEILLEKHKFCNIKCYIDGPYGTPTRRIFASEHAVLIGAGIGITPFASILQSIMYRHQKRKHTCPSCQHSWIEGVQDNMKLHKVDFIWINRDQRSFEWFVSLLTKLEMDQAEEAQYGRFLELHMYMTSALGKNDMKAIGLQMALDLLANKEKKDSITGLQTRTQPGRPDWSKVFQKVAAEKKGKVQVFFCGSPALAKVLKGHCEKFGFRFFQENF
Sequence of NADPH oxidase 4 (Homo sapiens) (Q9NPH5 whole entry, looked up): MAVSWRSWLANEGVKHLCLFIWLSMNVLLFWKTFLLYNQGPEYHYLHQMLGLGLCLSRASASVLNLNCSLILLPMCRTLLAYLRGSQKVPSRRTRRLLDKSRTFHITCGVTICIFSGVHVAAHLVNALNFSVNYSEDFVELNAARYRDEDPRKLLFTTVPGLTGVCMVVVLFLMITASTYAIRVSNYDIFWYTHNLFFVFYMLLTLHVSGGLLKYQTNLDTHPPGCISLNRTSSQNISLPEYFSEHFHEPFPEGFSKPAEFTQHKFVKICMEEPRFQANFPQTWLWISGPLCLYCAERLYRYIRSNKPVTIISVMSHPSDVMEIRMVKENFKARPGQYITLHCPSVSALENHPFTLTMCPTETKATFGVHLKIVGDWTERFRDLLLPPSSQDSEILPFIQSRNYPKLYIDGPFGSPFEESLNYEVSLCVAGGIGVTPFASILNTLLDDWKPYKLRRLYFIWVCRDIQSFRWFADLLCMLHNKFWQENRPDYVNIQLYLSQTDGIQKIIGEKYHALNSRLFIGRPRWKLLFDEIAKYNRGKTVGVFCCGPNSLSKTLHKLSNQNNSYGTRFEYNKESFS

On to `C=CC[C@@]1(C(=O)NCC(O)CO)N=C(c2ccc(OCCCO)cc2)O[C@@H]1c1ccccc1CN=[N+]=[N-]` (stereo not given in full), for which the z-score in test [1] is 1.39 (inactive); in test [3] it was 24.9 (active); in test [4], 9.51 (active); in test [5], 1.99 (inactive); in test [6], 1.25 (inactive); in test [7], 0.281. Besides, the z-score in test [8] was -0.424 (inactive); in test [9], 0.495 (inactive); in test [10] it was -0.927; in [11] it was 2.22; in test [12], 0.0076; in test [13], 0.816. Also, the z-score in test [14] is 0.92; in test [15], 0.0295; in test [16], 1.41; in test [17], 1.62 (inactive); in test [18] it was -0.153; in [19] it was -0.873. Moreover, in test [20], the z-score is 0.047 (inactive). In [2], the composite z-score turned out to be 0.129.

As for `O=C(NCc1ccccc1)[C@@]1(Cc2ccccc2)COC(c2ccc(OCCCO)cc2)=N1`, the z-score in test [1] was -0.65 (inactive); in [3] it was 29.5 (active); in [4], 21.2 (active); in test [5] it was 3.61 (inactive); in test [6] it was 3.89 (inactive); in test [7] it was 0.366. The z-score was -3.55 (inactive) in [8]; -0.556 (inactive) in test [9]; -2.81 in test [10]; -1.65 in test [11]; -2.05 in test [12]; -2.78 in test [13]. For the same molecule, the z-score in test [14] is -3.58; in [15], -3.06; in test [16], -2.97; in [17], 0.558 (inactive); in test [18] it was -1.06; in test [19], -2.9. In addition, the z-score in test [20] was -2.77 (inactive). The composite z-score in [2] is 0.205.

Consider `C[N+](C)(C)CCCC[C@@H]1NC(=O)[C@H]2C[C@@H](C(=O)NCc3ccc(F)cc3)[C@@H](c3cccc(OCCO)c3)N2C1=O`, for which the z-score in test [1] was 0.923 (inactive); in [3], 2.46 (inactive); in test [4] it was -1.3 (inactive); in test [5] it was -5.77 (inactive); in [6], -2.37 (inactive); in test [7], 0.123. Besides, the z-score is 0.999 (inactive) in [8]; 0.834 (inactive) in test [9]; 1.53 in [10]; 0.191 in test [11]; 1.01 in [12]; -0.676 in [13]. Moreover, the z-score is -1.04 in [14]; 0.366 in test [15]; 1.79 in [16]; 1.06 (inactive) in test [17]; -0.397 in test [18]; 0.392 in test [19]. Also, the z-score in test [20] is 0.656 (inactive). Moreover, the composite z-score in test [2] is -0.0536.

As for `NC(=O)NCC#Cc1ccc2c(c1)[C@]1(C(=O)N2)[C@H](c2ccccc2OCCO)N2[C@H](c3ccccc3)[C@H](c3ccccc3)OC(=O)[C@H]2[C@@H]1C(=O)N1CCN(c2ncccn2)CC1`, the z-score was 2.11 (inactive) in test [1]; 3.42 (inactive) in test [3]; 0.449 (inactive) in test [4]; 0.229 (inactive) in test [5]; -1.44 (inactive) in test [6]; 2.08 in test [7]. The z-score in [8] is 1.09 (inactive); in test [9], 0.958 (inactive); in test [10], -0.596; in [11] it was -0.525; in test [12], 0.932; in test [13], 0.238. For the same molecule, the z-score is 0.147 in test [14]; 0.598 in test [15]; -1.48 in [16]; 1.08 (inactive) in test [17]; -0.356 in test [18]; -0.293 in test [19]. Further, the z-score in test [20] was 0.157 (inactive). Further, the composite z-score in test [2] was found to be 0.445.

For the molecule `COc1ccc([Si](C)(C)[C@H]2[C@H](CCO)O[C@@]3(C(=O)N(Cc4ccc(N5CCCCC5=O)cc4)c4ccccc43)[C@@H]2C)cc1`, the z-score in test [1] is 0.178 (inactive); in test [3], 29.4 (active); in [4], 25.6 (active); in [5] it was -0.512 (inactive); in test [6] it was 2.98 (inactive); in [7] it was 1.26. Moreover, the z-score was 1.11 (inactive) in [8]; 0.347 (inactive) in test [9]; 1.5 in test [10]; -0.124 in test [11]; 0.705 in test [12]; -0.263 in test [13]. Moreover, the z-score in test [14] is -2.59; in [15], -0.628; in test [16] it was 1.05; in test [17], 1.04 (inactive); in [18] it was -0.48; in test [19], -0.119. The z-score in [20] was -2.32 (inactive). In test [2], this molecule gave a composite z-score of 0.0361.

Consider `CO[C@H]1COC(=O)[C@H](Cc2ccccc2)NC(=O)CC=C[C@@H](C)[C@H](OC)COC(=O)CC=C[C@@H]1C`, for which the z-score in test [1] is 0.284 (inactive); in test [3] it was -0.144 (inactive); in test [4], -1.22 (inactive); in test [5], -1 (inactive); in test [6], -1.27 (inactive); in test [7], 0.501. Besides, the z-score is -3.05 (inactive) in [8]; 0.103 (inactive) in test [9]; 0.784 in [10]; -0.0862 in test [11]; -0.557 in test [12]; 0.5 in [13]. The z-score in test [14] was 0.214; in test [15], 1.71; in test [16] it was 0.00562; in test [17], 0.954 (inactive); in test [18], -0.791; in test [19], 0.411. In test [20], the z-score is 0.174 (inactive). In test [2], this molecule registered a composite z-score of -0.0241.

For the molecule `COCCCNC(=O)[C@@]1(c2ccc([N+](=O)[O-])cc2)CC(=O)N(C2CCCCC2)[C@@H]1c1ccc(CO)cc1`, the z-score in test [1] is 0.857 (inactive); in test [3], 1.93 (inactive); in test [4], 0.349 (inactive); in [5], 1.76 (inactive); in test [6], 0.499 (inactive); in [7], -0.203. Further, the z-score is 0.929 (inactive) in [8]; 0.721 (inactive) in test [9]; 0.537 in test [10]; 0.286 in [11]; 0.0134 in test [12]; 0.366 in test [13]. Moreover, the z-score was -0.214 in test [14]; -0.0968 in test [15]; 0.437 in [16]; -0.605 (inactive) in test [17]; 0.00327 in test [18]; 0.509 in [19]. The z-score in [20] was 0.902 (inactive). Besides, the composite z-score in test [2] is -0.602.
